Measured values as given in PubChem BioAssay AID836 (Columbia University Molecular Screening Center, 2007).
In all, about 91,000 compounds went through this assay and about 160 (0.18%) were called active. The sample as a whole holds a higher share of actives than the screen did. Unmarked numbers belong to inactive results.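 Rule for the calls: active = inhibition above the batch mean plus 3 SD and confirmed as a hit by visual image inspection (cut at about 30% in these data, passing the limit was not always enough); inconclusive = above the inhibition threshold but rejected on visual inspection; inactive = the rest.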

experiment: disruptors of actin filament network in HUVEC – imaging, phalloidin staining, high-content imaging, primary screen (AID 836); conditions: HUVEC TNFa F-actin phalloidin imaging, at 2 µM, hits give high values

| Compound | inhibition |
| --- | --- |
| O=C(NN1C(=O)C2C3C=CC(C4CC34)C2C1=O)c1ccc(Cl)cc1 (centres undefined) | -3.8% |
| C=CCn1c(-c2ccc(Cl)cc2)ccc(C#N)c1=O | -30.7% |
| CCCCNC(=O)CCn1c(=S)[nH]c2cc3c(cc2c1=O)OCO3 | -16.1% |
| Cc1c(C(=O)NCc2ccccc2)cnn1-c1ccccc1 | -6.2% |
| CCCCCOC(=O)NCCOC(=O)Nc1ccc(C(=O)OCC)cc1 | 8% |
| N=c1oc2ccccc2cc1C(=O)N/N=C/c1ccccc1 | -3.7% |
| Cc1ccc(-c2nc3ccccc3[nH]2)cc1NC(=O)c1sc2ccccc2c1Cl | -19% |
| COc1ccc(Oc2c(Cl)cnn(-c3ccccc3)c2=O)cc1 | -7.9% |
| COC(=O)Nc1sc2nc(C)cc(C)c2c1-n1cccc1 | -0.5% |
| Cc1[nH]c2ccccc2c1C(=O)COC(=O)C(C)C | -13% |
| COc1ccc(-c2nnc(SCC(=O)NC3CCCCC3)o2)cc1OC | 30.5% (active) |
| O=C(Nc1nc(-c2ccc3c(c2)OCO3)cs1)c1ccncc1 | -6.9% |
| Cc1n[nH]c(=O)n1-c1ccc(Oc2ccccc2)cc1 | 22.6% |
| C=CCOc1c2ccc(C(=O)N(CC)c3ccc(OC)cc3)cc2nn1C | 12.9% |
| O=C1c2cccc3cc(Br)cc(c23)C(=O)N1Nc1ccccc1 | -0.3% |
| CC1Cc2ccccc2N1CC(=O)Nc1ccc2c(c1)OC(F)(F)O2 (centres undefined) | -0.7% |
| O=C(CN1CCCCCC1)Nc1ccc(Br)cc1Br | 12.8% |
| Cc1ccccc1NC(=O)c1ccccc1NS(=O)(=O)c1cccc2cccnc12 | -7.4% |
| COc1ccc(OC)c2sc(NC(=O)C3COc4ccccc4O3)nc12 (centres undefined) | -2.9% |
| O=C(CSc1ccccc1)Nc1ccc(NC(=O)c2ccco2)cc1 | 20.5% |
| O=C(CSCc1c(Cl)cccc1Cl)NN1C(=O)c2ccccc2C1=O | 11.9% |

| Compound | inhibition |
| --- | --- |
| CCC1(C)Cc2c(sc3nc4n(c(=O)c23)CCCS4)CO1 (centres undefined) | -10.6% |
| O=C(CNC(=O)c1cc2c(s1)CCC2)Nc1ccccc1Br | 9.1% |
| Cc1ccc(-c2nnc(C)c(N3CC(C)OC(C)C3)n2)cc1 (centres undefined) | 9.5% |
| N#C/C(=C(/O)COc1cccc2ccccc12)c1nc2ccccc2[nH]1 | -7.4% |
| COc1ccc([N+](=O)[O-])cc1NC(=O)CCc1ccccc1 | 9.1% |
| NC(=O)C1(N2CCCCC2)CCN(C(=S)Nc2ccc(Cl)cc2)CC1 | -20.4% |
| Cc1[nH]n(-c2ccccc2)c(=O)c1CCOC(=O)c1ccc(C(F)(F)F)cc1 | -0.4% |
| Cc1ccc(N2CCN(C3=NC(=O)/C(=C\c4cccs4)S3)CC2)cc1 | 24.1% |
| c1ccc(C2CCC(N3CCC(N4CCCCC4)CC3)CC2)cc1 (centres undefined) | 26.6% |
| COc1cc(/C=N\NC(=O)C2C(=O)NCC2c2ccccc2)cc(OC)c1O (centres undefined) | 2% |
| CCC(=O)OCc1c(C(F)(F)F)nn(C)c1Oc1cccc(C(F)(F)F)c1 | -4% |
| CSc1ccccc1-c1nnc(-c2ccc(Cl)cc2)o1 | -9.7% |
| Cc1cccc(N(CC(=O)Nc2ccc(-c3nc4ccc(C)cc4s3)cc2)S(C)(=O)=O)c1 | 29.8% |
| COc1cc(C2CC(=O)c3cnc(NC(C)=O)nc3C2)cc(OC)c1OC (centres undefined) | -1.6% |
| C=CCn1c(Oc2ccc(C(=O)OC)cc2)nc2c1c(=O)n(C)c(=O)n2C | 13.6% |
| Cn1c2ccccc2n2c(=O)c(=O)n(CC(=O)c3ccc(F)cc3)nc12 | -17.3% |
| O=C(CCc1ccc(S(=O)(=O)NC2CCCCC2)cc1)NCc1ccccc1 | -16.8% |
| COc1ccccc1NC(=O)[C@H](COCc1ccccc1)NC(=O)OC(C)(C)C | -9.9% |
| Cn1sc(NC(=O)c2ccccc2)nc1=O | -7.1% |
| Nc1c(-c2cccc(Cl)c2)cnn1-c1cccc([N+](=O)[O-])c1 | 14.9% |
| O=C(NC1CCN(C(=S)NCc2ccco2)CC1)c1ccc(F)cc1 | 9.8% |

| Compound | inhibition |
| --- | --- |
| c1ccc2c(CSCc3nc4ccccc4[nH]3)cccc2c1 | -12.1% |
| COCCCn1c(SCc2cccc(OC)c2)nc2cc(OC)c(OC)cc2c1=N | 3.7% |
| CC(C)CC(=O)N1CCC(O)(CS(=O)(=O)Cc2ccccc2)CC1 | 34.4% |
| CC(C)C(C)NC(=O)COc1ncnc2ccccc12 (centres undefined) | 2.1% |
| O=C(O)c1ccccc1NC(=S)NC(NC(=O)c1ccccc1[N+](=O)[O-])C(Cl)(Cl)Cl (centres undefined) | -20.2% |
| CSc1ccc(C#N)cc1NC(=O)c1cccc(Cl)c1 | 3.3% |
| COc1ccc(Nc2nc(-c3ccccc3)cs2)cc1 | 11.3% |
| COc1cccc(NC(=O)c2nn(C34CC5CC(CC(C5)C3)C4)cc2[N+](=O)[O-])c1 | 14% |
| CC(Oc1ccc(-c2ccccc2)c(F)c1)c1ccn(S(=O)(=O)c2cccc3ccccc23)n1 (centres undefined) | 1.3% |
| COc1ccc2c(c1OC)C(=O)c1ccccc1C2=O | 1% |
| CC(C)c1ccc(/C=C/C(=O)NNC(=O)c2cccnc2)cc1 | 1.1% |
| O=C(COc1ccc(Br)cc1F)NC1CCN(Cc2ccccc2)CC1 | -0.2% |
| COc1cccc(/C=N/NC(=O)c2cccc([N+](=O)[O-])c2)c1OS(=O)(=O)c1ccc(C)cc1 | -0.8% |
| O=C1COc2ccc(NC(=O)N3CCN(c4ccc(F)cc4)CC3)cc2N1 | -1.9% |
| Cc1ccc(OCC(=O)Nc2cccc3c2CCCC3)cc1C | -5.6% |
| CC(C)NC(=O)NC(=O)COC(=O)c1ccc(NC(=O)CC#N)cc1 | 2% |
| CC1=C(C(=O)Nc2ccc(Cl)cc2)C(c2ccco2)NC(=O)N1 (centres undefined) | -60.1% |
| COc1ccccc1OCCNc1cc(N2CCOCC2)ccc1[N+](=O)[O-] | 5.1% |
| COc1cc(/C=C(/NC(=O)c2ccccc2)C(=O)Nc2cccc(O)c2)c([N+](=O)[O-])cc1OC | 7.4% |
| COc1ccc(C(=O)N2CCc3cc(OC)c(OC)cc3C2c2cccc([N+](=O)[O-])c2)cc1 (centres undefined) | -0.9% |
| CC(CNc1ccc([N+](=O)[O-])cc1)NC(=O)c1ccccc1Br (centres undefined) | -6.1% |

| Compound | inhibition |
| --- | --- |
| CCCCOC(=O)Nc1sc2nc(C)cc(C)c2c1-n1cccc1 | 14.1% |
| CC(C)c1ccc(NC(=O)CCN2C(=O)c3ccc([N+](=O)[O-])cc3C2=O)cc1 | -2% |
| CCCc1ccc(-c2c(C)sc(NC(=O)c3ccnn3C)c2C#N)cc1 | 10% |
| Cn1c2c(c(=O)n(C)c1=O)[C@@H]1c3c(ccc4ccccc34)OC[C@@H]1CO2 | 8.1% |
| COC(=O)c1ccc(C2C(Oc3ccccc3C)C(=O)N2CCc2ccc(OC)c(OC)c2)cc1 (centres undefined) | 3.1% |
| N#C/C(=C/c1ccc(Cl)cc1)NC(=O)c1ccccc1 | -6.5% |
| O=C1c2oc3ccc(Br)cc3c(=O)c2C(c2cccc(F)c2)N1CCO (centres undefined) | 7.4% |
| CN(C)Cc1ccccc1C1(O)c2ccccc2CSc2ccccc21 (centres undefined) | -10.2% |
| CCOC(=O)c1nn(-c2cccc(C)c2)cc1C(=O)c1ccccc1 | 5.4% |
| N#C/C(=C(/O)Cc1cccc2ccccc12)c1nc2ccccc2s1 | 18.2% |
| Cc1ccc(NC(=S)N/N=C2/CCCc3c(C)cc(C)cc32)cc1 | 13.9% |
| CCOC(=O)Cn1c(SC)nc2sc3c(c2c1=O)CC(C)(C)OC3 | 81.7% (active) |
| COc1ccc(O)c(C(=O)c2cnc3onc(C(C)C)c3c2)c1 | 0.9% |
| CSCc1cc(N2CCOCC2)nc(SCc2ccc(Cl)cc2Cl)n1 | 3.4% |
| CCOC(=O)N1CCN(c2c(NCCCN3CCCC(C)C3)c(=O)c2=O)CC1 (centres undefined) | 8.2% |
| Cc1ccccc1OCc1nnc(SCC(=O)N2c3ccccc3Sc3ccc(Cl)cc32)o1 | -79.4% |
| CCOC(=O)NNC(=O)c1ccc(Cl)cc1 | 18% |
| Cc1cccc(COc2ccccc2/C=N/Nc2ccc([N+](=O)[O-])cc2)c1 | 15.8% |
| CCCn1nnnc1NC(=O)COc1ccc(Cl)cc1C | 0.8% |
| N#CC1=C(N)N(c2ccc(F)cc2)C(=O)C1 | -25.3% |
| COCCCNC(NC(=O)c1ccc(C)cc1)C(Cl)(Cl)Cl (centres undefined) | -4.7% |
